PostGolgi yeast – phenotypic screen on post-Golgi transport, primary screen | AID 739, 2007 | 0.9% of 98,000 active | inhibition, % at 10 µM | post-Golgi transport phenotypic cell assay;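 further: yeast cells grown in 1536-well plates; yeast grown about 18 h at 30C before absorbance read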
EphB4 antag – EphB4-ephrin-B2 interaction antagonists, primary screen, biochemical, TNYL-RAW peptide probe, fluorescence polarization; Ephrin type-B receptor 4 (Homo sapiens), P54760; EphB4 LBD / TNYL-RAW-Alexa532 peptide; inhibition, % at 7 µM; 0.15% of 97,000 active; AID 720, 2007;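 active means inhibition above the screen-wide mean inhibition plus 3 SD, cut at about 15% in these data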;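 further: 0% = DMSO wells and 100% = excess unlabeled TNYL-RAW peptide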
Calb biofilm kill – clotrimazole potentiators killing Candida biofilms, primary screen, with clotrimazole, Alamar Blue; C. albicans biofilm + clotrimazole; inhibition, % at 6 µM; 0.14% of 85,000 active;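 active means inhibition above 20%; inactive means inhibition below 20%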;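 further: preformed 24 hr biofilms exposed to compound for 48 hr; 0% = biofilm without compound and 100% = blank killed by clotrimazole plus chlorhexidine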
PostGolgi ctrl – growth inhibition of yeast control strain, primary screen, counter-screen for post-Golgi transport modulator project; efflux-deficient yeast background strain, growth absorbance A615, 16 h; inhibition, % at 10 µM; 5% of 98,000 active
An asterisk follows results filed as active. Rows were chosen to be rich in hits. Some 5.2% of all compounds tested hit in one or more screens of this group. Unless noted, no stated cut-off is given here; in the data, active means inhibition above about 30%; inactive means the rest.

CCCOc1ccc(/C=C/C(=O)Nc2ccc([N+](=O)[O-])cc2)cc1 was read as PostGolgi yeast 7, EphB4 antag 0 and PostGolgi ctrl 95*.
`CCc1ccc2nc(N3C(=O)C(O)=C(C(=O)c4ccco4)C3c3cccs3)sc2c1` (stereo not drawn) gave PostGolgi yeast -3, EphB4 antag -6 and PostGolgi ctrl 36*.
For CCn1c(/C=N/n2cnnc2)nc2ccccc21 the results were PostGolgi yeast 0, EphB4 antag -10, Calb biofilm kill 6 and PostGolgi ctrl 6.
For Cc1occc1-c1nnc(SCC(=O)Nc2ccccc2)n1C(C)c1ccccc1 (stereo not drawn) the results were PostGolgi yeast 1, Calb biofilm kill 3 and PostGolgi ctrl 24.
CCOC(=O)N1CCC(NS(=O)(=O)c2cc(Br)cc3c2N(C(=O)CC)CC3)CC1 was read as PostGolgi yeast 20, Calb biofilm kill -1 and PostGolgi ctrl 4.
Screening S=c1[nH]nc(COc2ccccc2)n1/N=C/c1ccc(Br)s1 returned PostGolgi yeast -2, EphB4 antag -7 and PostGolgi ctrl 31*.
For COc1cccc(OCc2cc(/C=N/NC(=O)c3ccn[nH]3)ccc2OC)c1 the results were PostGolgi yeast -1, EphB4 antag -1 and PostGolgi ctrl 33*.
For CCOC(=O)C1=C(CSc2nccn2C)NC(=O)NC1c1ccc2c(c1)OCO2 (stereo not drawn) the results were PostGolgi yeast 0, EphB4 antag -10, Calb biofilm kill 3 and PostGolgi ctrl 9.
O=c1c2c3c(sc2nc2n1CCCCC2)CCCC3 was read as PostGolgi yeast -14, Calb biofilm kill 9 and PostGolgi ctrl 31*.
Screening COC(=O)CN1C(=S)N(Cc2ccccc2)C(=O)C1CC(=O)Nc1ccc(Br)cc1 (stereo not drawn) returned PostGolgi yeast -1, EphB4 antag 4 and PostGolgi ctrl 79*.
`O=C(c1ccc2c(c1)OCO2)N(c1ccc(Cl)cc1)C1C=CS(=O)(=O)C1` (stereo not drawn) gave PostGolgi yeast 2, Calb biofilm kill 7 and PostGolgi ctrl 7.
`N#C/C(=C/c1ccc(N2CCCCCC2)o1)c1cccc(F)c1` gave PostGolgi yeast -5, EphB4 antag -1, Calb biofilm kill 4 and PostGolgi ctrl 1.
Screening O/N=C/c1ccccc1OCc1ccccc1Cl returned PostGolgi yeast -2, EphB4 antag 3 and PostGolgi ctrl 15.
`Clc1cccc(-c2cc3nc4c(c(N5CCNCC5)n3n2)CCCC4)c1` gave EphB4 antag -4 and Calb biofilm kill -3.
O=C(Nc1ccc(Cl)cc1)OCCn1nnnc1C(c1ccccc1Cl)N1CCOCC1 (stereo not drawn) was read as PostGolgi yeast 3, EphB4 antag 11, Calb biofilm kill -4 and PostGolgi ctrl 0.
Screening Cc1ccc2c(c1)N(CC(=O)NC1CCC(C)CC1)C(=O)CO2 (stereo not drawn) returned PostGolgi yeast 12, EphB4 antag -4, Calb biofilm kill 8 and PostGolgi ctrl 5.
CCCCn1c(=N)n(CC(O)COc2ccc(C)cc2)c2ccccc21 (stereo not drawn) was read as PostGolgi yeast 4, EphB4 antag 12, Calb biofilm kill 7 and PostGolgi ctrl 3.
CCOC(=O)c1sc(-c2ccc(Br)cc2)cc1N was read as PostGolgi yeast -4, EphB4 antag -8, Calb biofilm kill 7 and PostGolgi ctrl 45*.
Screening O=C(Nc1cc(C(F)(F)F)ccc1N1CCCCC1)c1cccc([N+](=O)[O-])c1 returned PostGolgi yeast 2, EphB4 antag 0 and PostGolgi ctrl 29.
CN(CCO)c1c2c(nc3cc(-c4cccc(F)c4)nn13)CCCC2 was read as PostGolgi yeast -4, EphB4 antag 0, Calb biofilm kill 1 and PostGolgi ctrl 47*.
`O=C(Nc1cc(Cl)ccc1Cl)c1ccc(OC(=O)c2ccco2)cc1` gave PostGolgi yeast 5, EphB4 antag 6, Calb biofilm kill 5 and PostGolgi ctrl 6.
`Cc1ccccc1CS(=O)(=O)c1nnc([C@H](CC(C)C)NC(=O)OC(C)(C)C)o1` gave PostGolgi yeast 41*, EphB4 antag -3, Calb biofilm kill 1 and PostGolgi ctrl 45*.
Screening Cc1ccc(S(=O)(=O)N2CCCCC2)cc1C(=O)Nc1ncn[nH]1 returned PostGolgi yeast 2, Calb biofilm kill 1 and PostGolgi ctrl 16.
For COc1ccc(-c2cc(C(=O)N3CC4(C)CC3CC(C)(C)C4)no2)cc1 (stereo not drawn) the results were PostGolgi yeast -11, EphB4 antag -4, Calb biofilm kill -1 and PostGolgi ctrl 34*.
Screening N#C/C=C(/N)N1CCN(c2ccc(Cl)c(Cl)c2)CC1 returned PostGolgi yeast 32*, EphB4 antag 4 and PostGolgi ctrl 3.
Cc1ccc2nc(C(F)(F)F)c(C#N)c(N)c2c1 was read as PostGolgi yeast -5 and PostGolgi ctrl 36*.
Screening O=C(Cn1cc(C(=O)c2cccs2)c2ccccc21)NC1CCCCC1 returned PostGolgi yeast 0, EphB4 antag -1, Calb biofilm kill 2 and PostGolgi ctrl 9.
`Cc1cc(C)n(-c2nc3ccccc3c(=O)n2OCC(=O)Nc2c(C)cccc2C)n1` gave PostGolgi yeast 15, EphB4 antag 3, Calb biofilm kill 6 and PostGolgi ctrl -3.
`Cc1ccc(C(=O)Nc2ccccc2C(=O)NCc2ccco2)cc1S(=O)(=O)N1CCCCC1` gave PostGolgi yeast 2, EphB4 antag 7, Calb biofilm kill -5 and PostGolgi ctrl 97*.
`CO/N=C(\c1nonc1N)N1CCN(c2ccc(Cl)cc2[N+](=O)[O-])CC1` gave PostGolgi yeast -7, EphB4 antag -6 and PostGolgi ctrl 58*.
Cc1ccc(-c2noc(CSc3nnc(Cc4ccccc4)n3-c3ccc(Cl)cc3)n2)cc1 was read as PostGolgi yeast -6, EphB4 antag 1, Calb biofilm kill -4 and PostGolgi ctrl 37*.
COC(=O)c1cccc(CSc2nnc(C)s2)c1 was read as PostGolgi yeast 20, EphB4 antag -9 and PostGolgi ctrl 2.
Screening O=C1C(Cl)=C(N2CCOCC2)C(=O)N1c1ccccc1Cl returned PostGolgi yeast -5, EphB4 antag 0, Calb biofilm kill 5 and PostGolgi ctrl 13.
For CCCCCCCCOC(=O)CCn1[nH]c(=O)c2ccccc2c1=O the results were PostGolgi yeast 0, EphB4 antag 5, Calb biofilm kill 5 and PostGolgi ctrl 18.
`CC1(C)CC2CC(C)(CN2C(=O)c2cc(-c3ccccc3O)on2)C1` (stereo not drawn) gave PostGolgi yeast 11, EphB4 antag 1, Calb biofilm kill 3 and PostGolgi ctrl 78*.
`COc1ccc2nc(SCC(=O)N3CCCCCC3)c(C#N)cc2c1` gave PostGolgi yeast -13, EphB4 antag -5, Calb biofilm kill -1 and PostGolgi ctrl 32*.
For COc1ccc(OC)c(NC2c3ccccc3C(=O)N2c2cccnc2)c1 (stereo not drawn) the results were PostGolgi yeast -2, EphB4 antag 0, Calb biofilm kill 3 and PostGolgi ctrl 3.
`O=C(c1ccc(S(=O)(=O)Nc2ccc(F)cc2)cc1)N1CCN(C(=O)c2ccco2)CC1` gave PostGolgi yeast 24, EphB4 antag -5, Calb biofilm kill 2 and PostGolgi ctrl 4.
COC(=O)c1c(NC(=O)C2CC2)sc2c1CCCC2 was read as PostGolgi yeast -7, EphB4 antag -8, Calb biofilm kill 17 and PostGolgi ctrl 35*.
